High-throughput results (PubChem BioAssay)
HIF-2a inh: blocks HIF-2a reporter activity; 786-0 RCC cells HIF-2a reporter, luciferase luminescence, overnight; inhibition, % at 18.8 µM; hit rate 0.72% among 360,000;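 active = inhibition of the luminescence signal of 40% or more relative to plate controls, in a single-dose primary screen at 18.75 µM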
Peg3 promoter: reduces Peg3 promoter-driven luciferase expression in HeLa. HeLa PEG-Prom luciferase reporter, luminescence, overnight. inhibition, % at 20 µM. hit rate 1.7% among 360,000. AID 588405;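 active = inhibition of at least 50% at 20 µM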
TWEAK-Fn14 inh: inhibitors of TWEAK-Fn14 interaction signaling; TWEAK-stimulated Fn14 reporter cells, luciferase luminescence, 8 h; inhibition, % at 10 µM; hit rate 2% among 360,000; AID 1159606; in the data active = inhibition above about 50%
CF NFkB inh: inhibitors of cystic fibrosis induced NF-kB | hit rate 0.86% among 360,000 | KKLEB NF-kB-GFP reporter, PAF-induced, GFP fluorescence overnight | AID 588850 | inhibition, % at 5 µM;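 active = at least 50% inhibition at 5 µM, scaled per plate between neutral and stimulator controls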;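 also: PAF is a Pseudomonas aeruginosa culture filtrate used as stimulus; plate controls were PAF-stimulated DMSO wells for no effect and unstimulated DMSO wells for full effect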
KKLEB cytotox: CF airway cell cytotoxicity counter-screen | KKLEB CF airway cells viability, ATPlite luminescence, overnight; stronger effect = lower value; cells stimulated with P. aeruginosa culture filtrate | activity change (cytotoxicity), % at 5 µM | hit rate 0.36% among 360,000;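 active = corrected activity change at or below -50% at 5 µM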
TROY NFkB inh: TROY signaling inhibition. Q293 LMP1-TROYcd NF-kB luciferase reporter, 4 h. inhibition, % at 10 µM. hit rate 0.98% among 360,000. AID 1347056;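 active = compounds whose plate-normalised and pattern-corrected inhibition of the luciferase reporter signal at the single screening dose is 50% or more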
* = called active by the depositor; / = no result shown. Shown are actives, neighbours in structure and some others; about 4% of the full set was active somewhere.

SMILES | HIF-2a inh | Peg3 promoter | TWEAK-Fn14 inh | CF NFkB inh | KKLEB cytotox | TROY NFkB inh
Cc1cccc(C(=O)n2c(=S)nc3cc(C)ccn32)c1 | -58 | -56 | 85* | -33 | -31 | 71*
O=C(O)CCCN1C(=O)/C(=C\c2ccccc2OCc2ccccc2)SC1=S | 11 | 14 | -6 | 18 | 1 | 56*
CCc1ccc(C2C(C#N)=C(N)Oc3cc(N)ccc32)cc1 (centres undefined) | 13 | 50* | 21 | 8 | 3 | 9
Cc1ccc2nc(SCC(=O)N3CCN(c4ccccc4)CC3)[nH]c2c1 | 14 | -3 | 4 | 2 | 7 | 16
O=C(CN1C(=O)/C(=C\C=C\c2ccccc2)SC1=S)Nc1ccc(F)cc1 | 6 | -8 | -25 | -5 | -35 | -26
O=C(Nc1ccc([N+](=O)[O-])cc1)Nc1ccc(N2CCOCC2)c2nonc12 | -32 | 62* | 6 | 10 | -20 | 69*
Cc1ccc(C2=NOC(=O)/C2=C\c2ccc(C)o2)cc1 | 42* | 36 | 6 | 0 | -4 | -29
Cc1ccc(C(=O)/C=C2\NCC(C)NC2=O)cc1 (centres undefined) | -8 | 6 | 54* | 0 | 2 | /
O=C(CN1C(=O)C2C3C=CC(C4CC34)C2C1=O)NCc1ccco1 (centres undefined) | 12 | -1 | -5 | -10 | 4 | 10
Cc1cccc2sc(NC(=O)C3c4ccccc4Oc4ccccc43)nc12 | 3 | 16 | 35 | 1 | 11 | 5
O=C(Oc1c(Cl)cc(Cl)c2cccnc12)c1cccc([N+](=O)[O-])c1 | 15 | 54* | -45 | 13 | 13 | 25
Oc1ccccc1/C=N/NC(=S)NCCc1ccccc1 | -156 | -154 | 93* | -19 | -13 | 5
COc1ccc(C=C(C(=O)c2ccccc2)C(=O)c2ccccc2)cc1 | -105 | -319 | 52* | 11 | -8 | -20
CC(C)(C)c1ccc(Oc2ccc(N)cn2)cc1 | 77* | 30 | 24 | -18 | 13 | 4
CN(C(=O)COC(=O)Cc1ccc(Br)cc1)c1c(N)n(Cc2ccccc2)c(=O)[nH]c1=O | 0 | 11 | -46 | 6 | -2 | -15
CN(C)CCCn1c(=S)[nH]c2ccccc2c1=O | 17 | -3 | -3 | -9 | 12 | 9
CCC(Sc1nc2ccncc2[nH]1)C(=O)Nc1ccc(C)c(Cl)c1 (centres undefined) | 11 | 85* | 0 | -9 | 0 | -48
NC(c1ccccc1)c1csc(NC(=O)Nc2ccccc2Oc2ccccc2)n1 (centres undefined) | -16 | 82* | -1 | 23 | -25 | -1
O=C(CCCN1C(=O)/C(=C/c2ccccc2)SC1=S)N1CCOCC1 | 25 | 8 | 5 | -6 | -1 | -22
CC(=O)NCCNc1nc(NC(C)C)nc2cc(-c3ccccc3)sc12 | -19 | -7 | -3 | -9 | 3 | 1
COCCn1c(=NC(=O)CCS(=O)(=O)c2ccccc2)sc2cc(C(=O)OC)ccc21 | 17 | 25 | -18 | 8 | 1 | -16
CCOc1ccccc1NC(=O)COC(=O)c1cccc(-c2ccc(OC(C)=O)cc2)c1 | -77 | -64 | 64* | 2 | -8 | 62*
Cc1ccc2cc(C#N)c(N3CCN(C(=O)c4ccccc4)CC3)nc2c1 | 4 | 17 | 15 | 2 | -18 | -3
CCC(=O)OCC(=O)N=c1sccn1Cc1ccc(C)cc1 | 4 | -1 | 6 | 3 | 7 | -19
CCOc1ccc(CN2CCN(Cc3ccsc3)C(CCO)C2)cc1CO (centres undefined) | 16 | 7 | 89* | 11 | -15 | 4
SMILES | HIF-2a inh | Peg3 promoter | TWEAK-Fn14 inh | CF NFkB inh | KKLEB cytotox | TROY NFkB inh
COc1ccccc1N1CCN(C(=O)c2cccc(S(=O)(=O)N3c4ccccc4CC3C)c2)CC1 (centres undefined) | 11 | 78* | 23 | 38 | -7 | 28
CCOc1ccc(NC(=O)CCNC(=O)Cn2cnc3ccccc3c2=O)cc1 | 2 | 5 | 18 | -13 | 2 | 20
CCOC(=O)Cn1cncc1-c1ccc([N+](=O)[O-])cc1 | -130 | -120 | -30 | -5 | -10 | -54
Cc1cc(Cl)ccc1N(CC(=O)N=Nc1c(O)[nH]c2ccccc12)S(C)(=O)=O | 14 | 20 | 2 | -2 | 5 | -11
Cc1cc(C)nc(Nc2nc3ccccc3o2)n1 | -112 | -41 | -17 | -17 | 2 | -31
C=CCc1ccc(O)c(-c2cc(CC=C)ccc2O)c1 | 13 | 26 | 3 | 20 | 1 | 24
CCCOc1ccc(C(=O)Nc2cccnc2)cc1 | -178 | -213 | 2 | 9 | -5 | -44
COc1ccc(N2CCN(Cc3cc(=O)oc4cc(-c5ccccc5)c(O)cc34)CC2)cc1 | 8 | 70* | -31 | -2 | -10 | 7
CN1CCN(c2ccc(-c3cc(NC=O)c4ncc(-c5ccc(F)c(Cl)c5)n4c3)cc2)CC1 | -143 | 96* | -24 | -9 | -12 | 51*
CC(=O)NS(=O)(=O)c1ccc(NC(=O)c2ccc3c(c2)OCO3)cc1 | -30 | -19 | 10 | -9 | -2 | -13
O=C(c1ccc(S(=O)(=O)N2CCCC2)cc1)N1CCCC(C(F)(F)F)C1 (centres undefined) | 0 | -5 | 3 | 11 | 22 | 1
COc1ccc(-c2cc(NC=O)c3ncc(-c4ccc(C(C)=O)cc4)n3c2)cn1 | 10 | 57* | 11 | 24 | -32 | 9
Cc1ccc(NNC(N)=S)cc1Cl | 1 | -6 | 2 | 8 | 0 | -1
CCc1ccc(N(CC(=O)N2CCCCCC2)S(C)(=O)=O)cc1 | 18 | 20 | -58 | -8 | 10 | 49
N#C/C(=C\c1ccco1)C(=O)NCc1ccccc1 | 18 | -19 | 10 | -6 | 7 | 8
CCN(CC)C(=S)SSC(=S)N(CC)CC | 28 | 68* | -46 | -21 | 5 | 10
N/C(=N\OC(=O)c1cccc(Br)c1)c1ccccc1 | -143 | -243 | 36 | 9 | 3 | -47
COc1ccc2nc(N3CCCCC3)c(/C=C3\SC(=S)NC3=O)cc2c1 | -17 | 37 | 21 | 47 | -40 | 64*
